Pin1 inh – inhibitors of human Pin1. Q13526. Pin1 FP peptide displacement, HiFluor488, 10 min. Potency, µM (series often up to 115 µM), without a hit: at the top dose activity, negative = inhibition, usual class: inhibitors. 390,000 tested, 0.009% active; active means well fitted inhibition curve with a large enough effect in the polarisation, with a control signal flat, not every such curve was filed as active; inconclusive means small, poorly fitted or top-dose-only effect, or effect the other way, or a change in a side signal; inactive means no such curve, though single readings can be large or run the other way; the % refers to the polarisation; further: on the % scale 0 is the no-effect control and ±100 the full control effect
Target sequence (Q13526 whole entry, looked up): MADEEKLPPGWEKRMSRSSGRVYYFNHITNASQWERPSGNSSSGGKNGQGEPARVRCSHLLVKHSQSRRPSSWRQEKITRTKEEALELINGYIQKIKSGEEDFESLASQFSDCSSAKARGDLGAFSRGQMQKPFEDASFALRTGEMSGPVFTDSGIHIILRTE
A549 viability – kills or reduces viability of A549 cells in Nrf2 counter-screen; Potency, µM (titrated, usually from 46 µM), for the others: top-dose activity change, negative = cytotoxicity, hits mostly inhibitors; 390,000 tested, 0.16% active; AID 504648; A549 ARE-Fluc cells, CellTiter-Fluor viability, 18-24 h; further: on the % scale 0 is the no-effect control and ±100 the full control effect
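A549 ARE-Fluc cells in 5% FBS OPTI-MEM, 5000 cells/well, rested 2 h then exposed to compounds in concentration-response for 18-24 h at 37 °C. Viability by CellTiter-Fluor fluorescence (Ex 405/Em 525) after 30 min; luciferase luminescence (BugLite, 15 min, RT) read afterwards.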
Nrf2 block – Nrf2 pathway inhibition | A549 ARE-Fluc reporter, luciferase luminescence, 18-24 h | Potency, µM (series often up to 46 µM), for inactives: at the highest dose activity change, negative = inhibition, actives largely listed as inhibitors | 360,000 tested, 2.1% active; further: on the % scale 0 is the no-effect control and ±100 the full control effect; nearly all actives have a fitted effect of over 60% in size
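Concentration-response testing used A549 ARE_Fluc cells at 5000 cells/well. Following an 18-24 h compound incubation, viability was read by fluorescence (Ex 405/Em 525) and luciferase output by luminescence.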
Nrf2 activator – activates Nrf2 signaling; AREc32 ARE-luciferase reporter (MCF7-derived line), luminescence, 24 h; Potency, µM (doses to about 46.1 µM), for inactives: top-dose activation, usual class: activators; 410,000 tested, 0.31% active; further: % of control where 0% means no effect; nearly all actives have a fitted effect of over 65% in size
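ARE-driven firefly luciferase activity in AREc32 cells measured after a 24 hr compound exposure at 37 deg C, using Steady-Glo reagent and a 30 min room-temperature hold.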
The depositor's hits bear a star; ? = inconclusive; / = no result given; [ ] = remark or other dose. Only some compounds are listed: those with a hit (about 2.2% of all), similar ones and a draw of the others. Unless noted, the call rests on the fitted dose curve; in most records, active means well fitted curve in the direction sought with a large enough effect; inconclusive means small, poorly fitted or top-dose-only effect, or another doubt; inactive means no such curve, though single readings can be large; an effect the other way counts as inactive or inconclusive. Potency means the concentration at half of the fitted maximal effect.

SMILES	Pin1 inh	A549 viability	Nrf2 block	Nrf2 activator
COc1ccc(NC(=O)c2ccco2)c([N+](=O)[O-])c1	0%	-14%	3%	12%
Cc1ccccc1-n1nc(C)c2cc(C(=O)N3CCN(S(=O)(=O)c4ccc(Cl)cc4)CC3)sc21	0%	-27%	13µM*	3%
O=c1[nH]nc(Sc2ncnc3sccc23)n1CCc1ccccc1	7%	-5%	15µM*	?
Cc1cccc(COC[C@H](Cc2ccccc2)N2CCN(C(=O)c3cccc(Cl)c3)CCC2=O)c1	/	/	/	4%
Cc1ccc2c(n1)sc1c(=O)n(-c3cccc(C(F)(F)F)c3)nnc12	57%	16%	-27%	5%
COc1ccc(NC(=O)CSc2ccc(NC(C)=O)cc2)cc1S(=O)(=O)N1CCOCC1	-11%	4%	1%	0%
COc1ccccc1N1CCN(C(=O)c2cnn(-c3cccc(Cl)c3)c2C2CCN(C(=O)OC(C)(C)C)CC2)CC1	-1%	-21%	?	1%
C=CC[C@@H](CC(=O)N(CCO)Cc1ccccc1)C(=O)N[C@@H](COC(=O)[C@@H](CC=C)Cc1ccc(F)cc1)Cc1ccccc1	2%	?	23µM*	-5%
CCCN1CNc2c(c(=O)[nH]c(=S)n2CCc2cccs2)C1	-1%	14%	-1%	/
CC1(C(=O)NC2CCCCC2)Cc2ccccc2C(=O)N1Cc1ccc(Cl)cc1 (stereo not given)	0%	1%	2%	0%
Cc1onc(-c2ccccc2Cl)c1C(=O)OCC(=O)Nc1cccc(S(=O)(=O)N2CCOCC2)c1	19%	-7%	18µM*	0%
Cc1cc(C(=O)COc2ccccc2C(N)=O)c(C)n1CC1CCCO1 (stereo not given)	-3%	-14%	4.6µM*	1%
CC1(C)OC(=O)C2(Cc3ccc(Cl)cc3N3CCCC32)C(=O)O1 (stereo not given)	7%	-1%	6%	/
COc1ccc(CCNC(=O)c2nn(C)c3c2CS(=O)(=O)c2ccccc2-3)c(OC)c1	10%	-13%	23µM*	-1%
CC1CC=CC2C1C(=O)N(Cc1ccccc1)C2c1ccc(/C=C/c2ccccc2)cc1F (stereo not given)	11%	4%	-24%	/
CCc1ccc(NC(=O)c2ccc3c(=O)n4c(nc3c2)CCCCC4)cc1	-5%	-19%	?	0%
Cc1[nH]n(-c2ccccc2)c(=O)c1N=Nc1ccc(F)cc1	5%	-8%	?	8%
COc1ccc(C(=O)Nc2ccc(OC)c([N+](=O)[O-])c2)cc1Br	-4%	-26%	21µM*	0%
Cc1nn(Cc2ccc(F)cc2)c2sc(C(=O)Nc3ccc(N4CCOCC4)cc3N3CCOCC3)cc12	0%	-2%	15µM*	3%
Cc1cccc(NC(=O)C2CCN(S(=O)(=O)c3ccc(Cl)cc3)CC2)n1	2%	-7%	?	0%
O=C(c1ccc(CNS(=O)(=O)c2ccccc2)cc1)N1CCN(Cc2ccccc2)CC1	?	-15%	13µM*	0%
COC(=O)c1ccc(CSc2nc3ccccc3[nH]2)o1	-10%	-3%	-9%	0%
COc1ccc(CNc2ncnc3c2[nH]c2cc(OC)c(OC)cc23)cc1	1%	1%	-16%	6%
C=C(c1ccccc1)c1ccc(N(C)C)cc1	-16%	-3%	16µM*	3%
CC1CCN(C(=O)C2CCCN(S(=O)(=O)c3cccc4nsnc34)C2)CC1 (stereo not given)	-1%	-1%	-24%	0%
SMILES	Pin1 inh	A549 viability	Nrf2 block	Nrf2 activator
O=C(Nc1cc(S(=O)(=O)Nc2ccccc2Cl)ccc1O)c1cc2c(s1)CCCC2	9%	1%	6%	0%
Oc1ccc(CNc2cccnc2)c2cccnc12	?	3%	7%	/
CCc1ccc2[nH]c(=O)c(CN(Cc3cccs3)Cc3nnnn3Cc3ccccc3)cc2c1	12%	?	?	/
CC1Cc2ccccc2N1C(=O)CSc1nnc2c(n1)[nH]c1ccccc12 (stereo not given)	1%	-3%	?	1%
C=C(c1ccccc1C)[n+]1ccccc1	-3%	-12%	18µM*	0%
Cc1cccc2sc(NC(=O)C3CC3)nc12	-9%	-1%	?	?
CC(C)(C)C(=O)Nc1ccc(-c2nc3ccccc3s2)cc1	-1%	1%	2.6µM*	-3%
CCOc1ccc(NC(=O)CSc2oc(-c3ccc(F)cc3)nc2S(=O)(=O)c2ccc(C)cc2)cc1	2%	-6%	8%[9.27 µM]	-1%
O=c1c2ccccc2nc2n1CCO2	-3%	7%	1%	-1%
Cc1ccc(C)c(N2CCN(C(=O)C3CCCN(S(=O)(=O)c4c(C)noc4C)C3)CC2)c1 (stereo not given)	-2%	3%	16µM*	0%
O=C(NNc1ccccc1)C(=O)NNS(=O)(=O)c1ccc([N+](=O)[O-])cc1	-10%	-15%	18µM*	1%
CCn1c(C)cc(C(=O)COC(=O)c2ccccc2[N+](=O)[O-])c1C	-3%	-1%	0.73µM*	-3%
CC1CCC(C(C)C)C(OC(=O)Cn2c(-c3ccc(Cl)cc3)[n+](C)c3ccccc32)C1 (stereo not given)	-5%	?	?	-3%
CC(C)(C)OC(=O)NCc1ccc(CNC(=O)c2[nH]cnc2C(=O)N[C@@H](Cc2ccccc2)C(=O)OC(C)(C)C)cc1	?	-15%	23µM*	5%
CC(C)C(=O)Nc1ccc(COc2ccccc2CN(Cc2ccccc2)C(=O)OC(C)(C)C)cc1	1%	-1%	?	4%
COC(=O)c1sccc1NC(=O)c1cccc(F)c1	5%	-6%	7%	10µM*
CCC(CO)Oc1cc(NCc2ccccc2)c2ncn(C(C)C)c2c1 (stereo not given)	5%	1%	0%	-5%
Cc1cc2oc(=O)cc(-c3ccccc3)c2c(C)c1-c1ccc(O)cc1	-1%	-10%	16µM*	6%
Cc1cc(C)c[n+](C(C)C(=O)c2ccc(-c3ccccc3)cc2)c1 (stereo not given)	0%	-10%	15µM*	0%
CC1=C(C(=O)OCc2ccccc2)C(c2ccccc2OC(F)F)NC(=O)N1 (stereo not given)	?	-8%	23µM*	3%
CCOc1ccc(CN(C)C(=O)[C@H](Cc2ccccc2)NC(=O)OCc2ccccc2)cc1OC	3%	?	21µM*	0%
COCC(=O)N(CCc1ccccc1)Cc1cc2cc(C)ccc2nc1Cl	2%	6%	0%	0%
OC(c1ccccc1)(c1ccccc1)C1CCN(C(=S)NCCc2ccccc2)CC1	3%	?	23µM*	0%
COc1ccc(CCNC(=O)c2ccc(Cl)c(S(=O)(=O)N(C)c3ccccc3)c2)cc1	11%	-24%	18µM*	0%
CCOC(=O)N1CCN(Cc2nc3cc(NC(=O)c4ccc([N+](=O)[O-])cc4)ccc3n2C(C)C)CC1	-2%	-11%	?	-1%
